{"source": "PubChem BioAssay AID588591", "about": "(National Center for Advancing Translational Sciences (NCATS), 2011)", "note": "In all, about 390,000 compounds went through this assay and about 4,700 (1.2%) were called active. About 4% were inconclusive and are not listed. The list comes from a sample in which actives are over-represented; it also holds similar structures and randomly drawn compounds. Unmarked numbers belong to inactive results. The call rests on the fitted dose curve; in most records, active means well fitted inhibition curve with a large enough effect; inconclusive means small, poorly fitted or top-dose-only effect, or another doubt; inactive means no such curve, though single readings can be large or run the other way. On the % scale 0 is the no-effect control and ±100 the full control effect; potency means the concentration at half of the fitted maximal effect."}
{"target": "DNA polymerase eta (Homo sapiens) (UniProt Q9Y253)", "sequence (Q9Y253 whole entry, looked up)": "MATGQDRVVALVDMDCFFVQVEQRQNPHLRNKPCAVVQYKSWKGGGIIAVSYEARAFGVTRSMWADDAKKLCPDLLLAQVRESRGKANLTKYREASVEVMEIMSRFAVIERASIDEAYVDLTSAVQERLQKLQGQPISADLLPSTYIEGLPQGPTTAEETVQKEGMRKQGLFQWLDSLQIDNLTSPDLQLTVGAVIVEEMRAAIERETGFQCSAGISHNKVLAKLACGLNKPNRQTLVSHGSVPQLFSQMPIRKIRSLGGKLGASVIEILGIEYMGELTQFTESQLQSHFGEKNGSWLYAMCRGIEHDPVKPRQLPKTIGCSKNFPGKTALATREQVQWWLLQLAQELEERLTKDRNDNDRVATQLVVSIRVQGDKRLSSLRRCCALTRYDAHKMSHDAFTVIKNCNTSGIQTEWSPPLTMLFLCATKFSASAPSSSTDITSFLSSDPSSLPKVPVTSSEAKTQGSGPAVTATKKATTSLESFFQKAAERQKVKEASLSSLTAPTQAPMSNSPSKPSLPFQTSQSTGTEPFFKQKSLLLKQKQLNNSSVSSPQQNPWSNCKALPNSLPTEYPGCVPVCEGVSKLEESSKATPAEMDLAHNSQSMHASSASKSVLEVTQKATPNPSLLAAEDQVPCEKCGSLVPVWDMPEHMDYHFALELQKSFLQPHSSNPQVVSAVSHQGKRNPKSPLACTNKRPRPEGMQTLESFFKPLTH", "test": "qHTS for Inhibitors of Polymerase Eta", "conditions": "recombinant Pol eta, fluorescent DNA replication assay; series mostly up to 114 µM; activity change, negative = inhibition: at the top concentration", "outline": "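Pol eta at 10 nM preincubated with compounds 15 min at room temperature; reaction started with fluorescent substrate (50 nM final) and read kinetically at 0 and 10 min.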"}
{"smiles": "CCOC(=O)/C=C/c1ccc(C(F)(F)F)cc1S(=O)(=O)NC(C)(C)C", "activity change, negative = inhibition": "-25%"}
{"smiles": "CCOC(=O)c1ccc(N2C(=O)c3[nH]nc(-c4ccccc4)c3C2c2ccc(C(C)C)cc2)cc1", "note": "(stereo not given)", "activity change, negative = inhibition": "-24.7%"}
{"smiles": "COCCN(CCOC)S(=O)(=O)c1ccc(C(=O)Nc2nc3c(s2)CCc2ccccc2-3)cc1", "activity change, negative = inhibition": "-12.8%"}
{"smiles": "CCOc1ccc(CNC(=O)CCc2c(C)nn(-c3ccc(N4CCCCC4)nn3)c2C)cc1", "activity change, negative = inhibition": "15.4%"}
{"smiles": "Cc1ccc(S(=O)(=O)N2[C@@H](c3ccccc3F)C(C(=O)O)=CC[C@H]2c2ccc(Cl)cc2)cc1", "activity change, negative = inhibition": "-7.7%"}
{"smiles": "CN(C(=O)COC(=O)c1cc(-c2ccco2)nc2ccccc12)C1CCS(=O)(=O)C1", "note": "(stereo not given)", "Potency": "6.31 µM (active)"}
{"smiles": "Cc1cc(C(=O)Nc2cccc(C(F)(F)F)c2)c2c(C)nn(-c3cccc(F)c3)c2n1", "activity change, negative = inhibition": "-21.6%"}
{"smiles": "Cc1ccc(-n2c(=O)c3cccnc3n2CC(=O)Nc2ccccc2C(F)(F)F)cc1C", "activity change, negative = inhibition": "-2.51%"}
{"smiles": "COC(=O)c1sccc1S(=O)(=O)N(CC(=O)Nc1ccc(C)c(F)c1)c1ccc(C)c(C)c1", "activity change, negative = inhibition": "-16.4%"}
{"smiles": "Cc1cc(C)c2nc(-c3cccnc3)cc(C(=O)Nc3ccc(S(=O)(=O)Nc4onc(C)c4C)cc3)c2c1", "Potency": "44.7 µM (active)"}
{"smiles": "Cc1ccc(CN2CCC(CNC(=O)c3cnn(-c4ccccc4Cl)c3C3CCN(C(=O)OC(C)(C)C)CC3)CC2)cc1", "activity change, negative = inhibition": "-19.5%"}
{"smiles": "COc1cc(NC(=O)CCn2nc(C)cc2C)cc(OC)c1OC", "activity change, negative = inhibition": "-19.7%"}
{"smiles": "CCOC(=O)c1cc2c(=O)n3ccccc3nc2n(CC2CCCO2)c1=NC(=O)c1ccccc1F", "note": "(stereo not given)", "activity change, negative = inhibition": "-16.5%"}
{"smiles": "CCSc1ncnc2c(C#N)c3n(c12)CCCCC3", "activity change, negative = inhibition": "1.77%"}
{"smiles": "O=C(CCSCc1cccc(F)c1)NCc1ccccc1", "activity change, negative = inhibition": "11.9%"}
{"smiles": "CN(C(=O)CSc1nc2ccccc2n1Cc1ccccc1C#N)c1ccccc1", "activity change, negative = inhibition": "-5.18%"}
{"smiles": "COc1ccc(OC)c(NC(=O)CN2CCCN(Cc3cc(C)ccc3C)S2(=O)=O)c1", "activity change, negative = inhibition": "5.54%"}
{"smiles": "CSc1ccc(CCNC(=O)c2cnn(-c3ccccc3)c2-n2cccc2)cc1", "activity change, negative = inhibition": "-21.5%"}
{"smiles": "O=C(CSc1ccc(/C=N/NC(=O)c2cccc(F)c2)o1)Nc1ccccc1", "activity change, negative = inhibition": "-3.64%"}
{"smiles": "CCCn1c(=O)c2[nH]c(-c3ccc(OCC(=O)NCCN)cc3)nc2n(CCC)c1=O", "activity change, negative = inhibition": "-4.39% [at 57.1 µM]"}
{"smiles": "Oc1ccc(-c2nc3ccc(Cl)cn3c2Nc2ccc3c(c2)OCO3)cc1", "activity change, negative = inhibition": "3.35%"}
{"smiles": "Cc1ccc(CNC(=O)CCc2c(C)nc3c(c(C)nn3-c3ccccc3)c2C)cc1", "activity change, negative = inhibition": "-5.61%"}
{"smiles": "Cc1ccc(O)c(/C=N/NC(=O)COc2ccc3c(C)cc(=O)oc3c2)c1", "Potency": "50.1 µM (active)"}
{"smiles": "COc1ccc(N(C)C(=O)C2CCN(S(=O)(=O)c3cc(Br)cc4c3N(C(C)=O)CC4)CC2)cc1", "activity change, negative = inhibition": "-9.98%"}
{"smiles": "CCCNC(=O)c1ccc2c(c1)ncn2-c1ccc(C)cc1C", "activity change, negative = inhibition": "8.94%"}
{"smiles": "Oc1c(C(c2ccccc2Cl)N2CCOCC2)sc2nc(-c3ccco3)nn12", "note": "(stereo not given)", "activity change, negative = inhibition": "-7.9%"}
{"smiles": "CC(=O)c1sc2nc(SCC(=O)N3CCCCC3)[nH]c(=O)c2c1C", "Potency": "10 µM (active)"}
{"smiles": "CN(C)S(=O)(=O)c1cccc(-c2nn(-c3ccccc3)cc2/C=C2\\SC(=S)N(CC(=O)O)C2=O)c1", "Potency": "35.5 µM (active)"}
{"smiles": "Cc1ccc(C(=O)NCCSc2c(C)[nH]c3ccccc23)cc1C", "activity change, negative = inhibition": "-23.4%"}
{"smiles": "O=C(Nc1ccc(F)cc1F)c1ccc2c(=O)n3c(nc2c1)CCCCC3", "activity change, negative = inhibition": "7.2%"}
{"smiles": "Cc1ccc(SCC(=O)NC(=O)NCc2ccco2)c(C)c1", "Potency": "14.1 µM (active)"}
{"smiles": "Cc1oc2ccc(O)c(CN3CCOCC3)c2c1C(=O)Nc1cccc(Cl)c1C", "activity change, negative = inhibition": "-14.5%"}
{"smiles": "COc1ccc(CC(=O)Nc2sc(Cc3ccccc3)c(C)c2C(N)=O)cc1", "activity change, negative = inhibition": "-6.32%"}
{"smiles": "CCc1ccc(-n2nnc(-c3nc(-c4ccccc4)no3)c2C)cc1", "activity change, negative = inhibition": "-18.6%"}
{"smiles": "CCCS(=O)(=O)c1ncc(Cl)c(C(=O)Nc2scc(-c3ccccc3)c2C(=O)OCC)n1", "activity change, negative = inhibition": "-15.6%"}
{"smiles": "Cc1ccc(OCC(=O)Nc2ccccc2C(=O)NC2CC2)cc1C", "activity change, negative = inhibition": "3.79%"}
{"smiles": "COc1ccc(CNC(=O)CSc2n[nH]c(-c3ccc(F)cc3)n2)cc1", "activity change, negative = inhibition": "3.13%"}
{"smiles": "CCOc1ccc(CNC(=O)c2cc(-c3ccc(Cl)s3)nc3ccccc23)cc1", "activity change, negative = inhibition": "-8.47%"}
{"smiles": "Cc1ccc(C(=O)Nc2cc3c(cc2N2CCCC2)n(C)c(=O)c(=O)n3C)cc1", "activity change, negative = inhibition": "2.99%"}
{"smiles": "N#Cc1ccc(OCC(=O)Nc2nc(-c3ccccn3)cs2)cc1", "Potency": "22.4 µM (active)"}
{"smiles": "CCOC(=O)C1=C(c2ccc(OC)cc2)C(=O)c2ccccc2C1=O", "Potency": "89.1 µM (active)"}
{"smiles": "CCN(CC)S(=O)(=O)c1cc(C(=O)Nc2ccccn2)ccc1C", "activity change, negative = inhibition": "7.37%"}
{"smiles": "Cc1cccc(N2CCN(c3ccc(C(N)=O)cc3[N+](=O)[O-])CC2)c1C", "activity change, negative = inhibition": "-7.46%"}
{"smiles": "Cc1ccc(C(=O)c2ccc(N3CCN(C)CC3)c([N+](=O)[O-])c2)cc1", "activity change, negative = inhibition": "-11.6%"}
{"smiles": "Cc1nn(-c2ccc(F)cc2)c(-n2cccc2)c1C(=O)N1CCN(c2ccccc2)CC1", "activity change, negative = inhibition": "-19.6%"}
